Measured values reported in the supplement of paper PMC10127200.
Where a name gives a salt, the structure may show the parent alone.

Legend:
Experiment in all cases: Euclidean distance of Cell Painting phenotypic profile (signed KS, 77 features) to DMSO centroid (dimensionless distance); 5 or 10 uM (library dependent); higher = stronger phenotypic change vs DMSO (phenoactivity)
Settings in all cases: 48 h
[1] = test system: 786-O
How it was run: (§1)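 At 10 or 5 uM, as set by the library, and 0.1% DMSO final, compounds were applied for 48 h to five cancer lines and one healthy fibroblast line. Stained cells were imaged confocally at 20X in 9 fields per well, and Harmony extracted 77 features scored as signed Kolmogorov-Smirnov statistics against vehicle wells on the same plate. Profiles underwent plate-position correction, correlation weighting and replicate averaging at the top dose. Phenoactivity is the Euclidean distance from each such profile to the median vehicle profile.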

[2] = test system: A549
How it was run: as §1

[3] = test system: DU145
How it was run: as §1

[4] = test system: FB
How it was run: as §1

[5] = test system: HEPG2
How it was run: as §1

[6] = test system: OVCAR4
How it was run: as §1

| SMILES | Euclidean distance [1] | Euclidean distance [2] | Euclidean distance [3] | Euclidean distance [4] | Euclidean distance [5] | Euclidean distance [6] |
| --- | --- | --- | --- | --- | --- | --- |
| c1ccc(-c2ccc(C(c3ccccc3)n3ccnc3)cc2)cc1 (stereo not drawn) [Bifonazole] | 1.54 | 1.43 | 1.19 | 1.17 | 0.639 | 1.31 |
| CCC(Cc1c(I)cc(I)c(N)c1I)C(=O)O (stereo not drawn) [Iopanoic acid] | 0.512 | 0.937 | 0.812 | 1.22 | 0.765 | 0.713 |
| Cn1cnc(N)c2ncnc1-2 [3-Methyladenine] | 1.21 | 1.11 | 1.58 | 1.28 | 1.37 | 0.677 |
| Nc1ccc(/N=N/c2ccccc2)c(N)n1 [Phenazopyridine HCl] | 1.22 | 0.654 | 0.961 | 1.04 | 1.07 | 0.739 |
| N[C@H](CO)C(=O)O [(R)-Serine] | 1.31 | 1.48 | 0.909 | 0.797 | 0.786 | 1.43 |
| Cn1cc(/C=C2\C(=O)Nc3cccnc32)c2ccccc21 | 0.739 | 1.41 | 1.16 | 1.5 | 0.771 | 1.53 |
| CC[C@H](C)C(=O)O[C@H]1C[C@@H](C)C=C2C=C[C@H](C)[C@H](CC[C@@H]3C[C@@H](O)CC(=O)O3)[C@H]21 [Lovastatin] | 1.17 | 1.61 | 0.903 | 2 | 2.11 | 0.909 |
| CC1(C)CC[C@]2(NC(=O)C(C)(F)F)CC[C@]3(C)[C@H](C(=O)C=C4[C@@]5(C)C=C(C#N)C(=O)C(C)(C)[C@@H]5CC[C@]43C)[C@@H]2C1 [Omaveloxolone (RTA-408)] | 6.36 | 4.96 | 6.92 | 7.18 | 5.59 | 6.32 |
| c1ccc(NCc2ccc(CNc3ccccn3)cc2)nc1 | 0.787 | 1.08 | 0.956 | 1.09 | 0.936 | 1.15 |
| COCCc1ccc(OCC(O)CNC(C)C)cc1 (stereo not drawn) [Metroprolol succinate] | 0.936 | 0.527 | 0.62 | 1.14 | 0.935 | 1.9 |
| Cc1cnc(C(=O)N[C@H]2CCCCC/C=C\[C@@H]3C[C@@]3(C(=O)NS(=O)(=O)C3CC3)NC(=O)[C@@H]3C[C@@H](Oc4nc5ccccc5c5ccccc45)CN3C2=O)cn1 [Paritaprevir (ABT-450)] | 1.48 | 1.53 | 1.52 | 1.17 | 0.513 | 1.39 |
| Cc1cc(NS(=O)(=O)c2ccc(N)cc2)nc(C)n1 [sulfaisodimidine] | 0.897 | 0.563 | 0.503 | 0.948 | 0.529 | 0.686 |
| CCN1CCN(Cc2ccc(Nc3ncc(F)c(-c4cc(F)c5nc(C)n(C(C)C)c5c4)n3)nc2)CC1 [Abemaciclib] | 4.11 | 4.37 | 3.65 | 4.04 | 3.81 | 3.89 |
| COc1cc(C(=O)NCc2ccc(OCCN(C)C)cc2)cc(OC)c1OC [Tribenzagan Hydrochloride] | 1.18 | 1.99 | 1.05 | 1.12 | 1.07 | 1.09 |
| O=C(C=Cc1ccccc1)NC(NC(=S)Nc1ccc(Cl)cc1)C(Cl)(Cl)Cl (stereo not drawn) | 1.51 | 2.16 | 1.33 | 1.53 | 2.23 | 1.08 |
| CNC(=O)c1ccc2cc([C@@]3(O)CCn4cncc43)ccc2c1 [TAK-700 (Orteronel)] | 0.951 | 0.683 | 0.67 | 1.1 | 1.1 | 0.845 |
| CNc1ncc(-c2ccc3c(=O)c(C(=O)O)cn(C4CC4)c3c2C)cc1C [Ozenoxacin] | 1.31 | 0.846 | 0.593 | 1.13 | 1.01 | 0.85 |
| Cn1c(=O)cc(N2CCC[C@@H](N)C2)n(Cc2cc(F)ccc2C#N)c1=O [Trelagliptin succinate] | 0.808 | 1.21 | 1.04 | 1.06 | 0.54 | 1.49 |
| CC1(C)CC(Oc2ccc(-c3ccc(-c4cn[nH]c4)cc3O)nn2)CC(C)(C)N1 [Branaplam (LMI070)] | 2.88 | 2.86 | 4.33 | 3.24 | 3.03 | 3.09 |
| COCCCOc1ccnc(C[S+]([O-])c2nc3ccccc3[nH]2)c1C (stereo not drawn) [Rebeprazole sodium] | 0.719 | 0.641 | 0.763 | 1.22 | 1.54 | 0.777 |
| C#CCN(C)CCCOc1ccc(Cl)cc1Cl [Clorgyline HCl] | 0.821 | 0.714 | 0.727 | 1.14 | 0.806 | 0.745 |
| Cc1ccc(C(=O)Nc2cccc(C(F)(F)F)c2)cc1Nc1nc(-c2cccnc2)nc2c1cnn2C | 3.33 | 3.93 | 3.91 | 1.82 | 3.78 | 1.46 |
| O=C1C(CC[S+]([O-])c2ccccc2)C(=O)N(c2ccccc2)N1c1ccccc1 (racemic) [(+/-)-Sulfinpyrazone] | 1.01 | 1.79 | 1.38 | 1.22 | 0.755 | 0.993 |
| CN(C)CCOc1ccc(/C(=C(/CCCl)c2ccccc2)c2ccccc2)cc1 [Toremifene Citrate] | 1.72 | 1.56 | 1.81 | 1.97 | 2.79 | 2.17 |

| SMILES | Euclidean distance [1] | Euclidean distance [2] | Euclidean distance [3] | Euclidean distance [4] | Euclidean distance [5] | Euclidean distance [6] |
| --- | --- | --- | --- | --- | --- | --- |
| O=C(O)c1cc(=O)c2ccccc2o1 [Chromocarb] | 1.02 | 0.437 | 0.751 | 1.04 | 0.887 | 0.727 |
| CN(Cc1cnc2nc(N)nc(N)c2n1)c1ccc(C(=O)N[C@@H](CCC(=O)O)C(=O)O)cc1 [Methotrexate disodium] | 2.05 | 3.23 | 0.912 | 0.603 | 1.47 | 2.39 |
| CCCCCc1ccc(C)cc1O [Amylmetacresol] | 0.732 | 0.727 | 0.517 | 0.859 | 0.412 | 0.661 |
| Cc1cc(NS(=O)(=O)c2ccc(N)cc2)no1 [Sulfamethoxazole sodium] | 1.09 | 0.64 | 1.01 | 0.902 | 0.561 | 1.28 |
| Cc1ncc(-c2ccnc(Nc3ccc(S(C)(=O)=O)cc3)n2)n1C(C)C | 2.6 | 3.78 | 3.05 | 3.19 | 3.09 | 3.43 |
| NC1(Cc2ccc(Cl)cc2)CCN(c2ncnc3[nH]ccc23)CC1 | 1.5 | 1.13 | 1.5 | 1.39 | 1.17 | 1.39 |
| CC(C)N1CCN(c2ccc(OCC3COC(Cn4cncn4)(c4ccc(Cl)cc4Cl)O3)cc2)CC1 (stereo not drawn) [Terconazole] | 1.82 | 2.07 | 1.88 | 1.04 | 0.664 | 1.06 |
| CC1(C)OC[C@@H](COC(=O)CCc2ccc(OC[C@@H](O)CNCCNC(=O)N3CCOCC3)cc2)O1 [Landiolol hydrochloride] | 1.18 | 0.835 | 1.25 | 1.04 | 0.692 | 1.25 |
| CN1CCCC(n2nc(Cc3ccc(Cl)cc3)c3ccccc3c2=O)CC1 (stereo not drawn) [Azelastine HCl] | 1.09 | 0.991 | 0.881 | 2.15 | 1.14 | 0.789 |
| COC(=O)N(C)c1c(N)nc(-c2nn(Cc3ccccc3F)c3ncccc23)nc1N [Riociguat (BAY 63-2521)] | 1.1 | 0.74 | 0.825 | 1.34 | 0.598 | 0.876 |
| COc1ccc(CNc2nc(N3CCC[C@H]3CO)ncc2C(=O)NCc2ncccn2)cc1Cl [Avanafil] | 1.22 | 0.789 | 1.12 | 0.94 | 0.764 | 1.44 |
| C=C[C@]1(C)C[C@@H](OC(=O)CS[C@@H]2C[C@H]3CC[C@@H](C2)N3C)[C@]2(C)[C@H](C)CC[C@]3(CCC(=O)[C@H]32)[C@@H](C)[C@@H]1O [Retapamulin] | 1.44 | 1.81 | 1.32 | 1.51 | 1.51 | 1.59 |
| Cc1nc(=O)c2cc(CN(C)c3ccc(C(=O)N[C@@H](CCC(=O)O)C(=O)O)s3)ccc2[nH]1 [Raltitrexed] | 1.96 | 2.87 | 0.703 | 0.633 | 2.39 | 2.76 |
| CN1CC[C@H](c2c(O)cc(O)c3c(=O)cc(-c4ccccc4Cl)oc23)[C@H](O)C1 [Flavopiridol HCl] | 3.1 | 3.15 | 3.43 | 3.29 | 2.41 | 3.45 |
| Cc1ccccc1C(=O)Nc1ccc(C(=O)N2CCCC(O)c3cc(Cl)ccc32)c(C)c1 (stereo not drawn) [Tolvaptan] | 1.6 | 0.937 | 0.873 | 1.14 | 0.957 | 0.738 |
| O=C1NC(=O)/C(=C/c2ccc3c(c2)OC(F)(F)O3)S1 | 1.35 | 1.7 | 1.51 | 1.44 | 1.13 | 0.892 |
| Cc1c(-c2ccc(O)cc2)n(Cc2ccc(OCCN3CCCCCC3)cc2)c2ccc(O)cc12 [Bazedoxifene HCl] | 5.12 | 4.91 | 3.42 | 4.82 | 4.62 | 4.32 |
| CC(=C(CCOC(=O)C(C)C)SSC(CCOC(=O)C(C)C)=C(C)N(C=O)Cc1cnc(C)nc1N)N(C=O)Cc1cnc(C)nc1N (stereo in doubt) [Sulbutiamine] | 1.35 | 0.871 | 0.854 | 1.12 | 0.637 | 1.49 |
| CNCCCN1c2ccccc2CCc2ccccc21 [Desipramine Hydrochloride] | 0.817 | 1.07 | 1.11 | 1.73 | 1.43 | 1.25 |
| COC1=CC(=O)C[C@@H](C)[C@]12Oc1c(Cl)c(OC)cc(OC)c1C2=O [Griseofulvin] | 0.605 | 0.678 | 0.803 | 1.48 | 0.745 | 0.81 |
| O=C(NNc1nc2cc(F)ccc2n2cccc12)c1cnccn1 | 3.74 | 2.78 | 2.25 | 3.85 | 2.84 | 5.56 |
| CCCCN1CCCC[C@H]1C(=O)Nc1c(C)cccc1C [Levobupivacaine HCl] | 1.01 | 1.33 | 0.6 | 0.871 | 0.852 | 1.49 |
| COc1cc(OC)c(C(=O)CCCN2CCCC2)c(OC)c1 [Buflomedil HCl] | 1.46 | 1.05 | 0.962 | 1.04 | 0.715 | 1.18 |
| CC(C)(C#N)c1ccc(N2C(=O)OCc3cnc4ccc(-c5cnc6ccccc6c5)cc4c32)cc1 | 3.92 | 2.98 | 0.959 | 0.992 | 0.996 | 4.19 |
